Measurements taken from PubChem BioAssay (NCI).
Compounds without any hit were thinned out: in the full panel of roughly 79,000, 15% have a hit. Rule as the data show it: active = growth inhibition above about 70%; inactive = the rest.

What was measured:
[1] = NCI Yeast Anticancer Drug Screen. Data for the rad50 strain (AID 155);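 also: 0% = growth of vehicle-only cultures of the same strain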; conditions: S. cerevisiae rad50 strain growth inhibition; at 50.0 µM; stronger effect = higher value
Procedure, shortened: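 Yeast carrying a defined DNA repair defect were exposed to test compounds, and growth was compared with vehicle-treated controls to give percent inhibition.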

[2] = NCI Yeast Anticancer Drug Screen. Data for the mec2-1 strain (AID 157); conditions: S. cerevisiae mec2-1 strain, at 50.0 µM, stronger effect = higher value
Procedure, shortened: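 Vehicle-treated cultures served as reference for growth inhibition of compound-exposed mec2-1 yeast.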

[3] = NCI Yeast Anticancer Drug Screen. Data for the sgs1 mgt1 strain (AID 161);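 also: 0% = growth of cultures given vehicle only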; conditions: S. cerevisiae sgs1 mgt1 strain, at 50.0 µM, stronger effect = higher value
Procedure, shortened: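 Inhibition of yeast growth, normalised to vehicle-treated controls, is reported for a strain bearing genetic alterations in DNA damage repair.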

[4] = NCI Yeast Anticancer Drug Screen. Data for the cln2 rad14 strain (AID 165);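 also: 0% = growth equal to vehicle treated cultures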; conditions: S. cerevisiae cln2 rad14 strain, at 50.0 µM, stronger effect = higher value
Procedure, shortened: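 Each compound was tested on cln2 rad14 yeast. Inhibition of growth was calculated against vehicle-exposed controls.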

[5] = NCI Yeast Anticancer Drug Screen. Data for the bub3 strain (AID 167); conditions: S. cerevisiae bub3 mutant strain, at 50.0 µM, stronger effect = higher value
Procedure, shortened: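 Compounds were applied to a genetically altered yeast strain carrying a cell-cycle control defect. Growth inhibition was scored against vehicle-treated controls.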

[6] = NCI Yeast Anticancer Drug Screen. Data for the mlh1 rad18 strain (AID 175); conditions: S. cerevisiae mlh1 rad18 strain growth inhibition; at 50.0 µM; stronger effect = higher value
Procedure, shortened: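 Vehicle-treated cultures served as the reference for growth inhibition in a yeast strain carrying DNA damage repair alterations exposed to each compound.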

Measured: growth inhibition

CC(=O)N(C)c1ccc(O)cc1
inactive: [1] 14.6% | [2] -16.1% | [3] -16.1% | [4] -18.6% | [5] -8.9% | [6] 9.2%

CCC(C)N=C1NS(=O)(=O)c2ccccc21 (configuration not stated)
inactive: [1] 9.5% | [2] -3.3% | [3] -2.4% | [4] 33.2% | [5] -8.55% | [6] 7.85%

COc1ccc2c(c1)CC1(CC2)NCC(=O)NC1=O (configuration not stated)
inactive: [1] 7.9% | [2] 15.6% | [3] -11.8% | [4] -2% | [5] 5.8% | [6] 12.4%

C=CCOC(OCC=C)C(C)C
inactive: [1] -0.5% | [2] -12.2% | [3] -13.9% | [4] -3.4% | [5] -23.4% | [6] -3.4%

OC(c1cccnc1)C(CCc1ccccn1)c1ccccn1 (configuration not stated)
inactive: [1] 2.65% | [2] 13.1% | [3] -4.6% | [4] -46% | [5] 4.3% | [6] 4%

CCCCCCCCCCCOC(=O)CCl
inactive: [1] 1.4% | [2] -13% | [3] -16.9% | [4] -12.3% | [5] -12.8% | [6] -7.4%

CCN(CC)CCSc1ccnc2cc(Cl)ccc12
inactive: [1] 16.3% | [2] 23.1% | [3] 52.8% | [4] 47.5% | [5] 36% | [6] 21.8%

CC1OC(CO)C2OC(C)OCC2O1 (configuration not stated)
inactive: [1] -14.2% | [2] -13.9% | [3] -12.8% | [4] -18.1% | [5] 5.75% | [6] 3.95%

COc1ccc(-c2cc(-c3ccc(C)cc3)n(C3OC(COC(C)=O)C(OC(C)=O)C(OC(C)=O)C3OC(C)=O)c(=S)c2C#N)cc1 (configuration not stated)
inactive: [1] -10.6% | [2] -11.2% | [3] -10.3% | [4] 16.9% | [5] -2% | [6] 4.4%

CC1(C)CCCC(OC(=O)c2ccc([N+](=O)[O-])cc2)C1 (configuration not stated)
inactive: [1] 10.4% | [2] -17.5% | [3] -1.3% | [4] -2.05% | [5] 7.5% | [6] -10.6%

O=C(Cl)c1cc(-c2ccccc2)nc2c(Cl)cccc12
inactive: [1] 46.1% | [2] 39.4% | [3] 43% | [4] 39.1% | [5] 40.5% | [6] 38%

O=C1C2C3CC4C5CC(C1C53)C42 (configuration not stated)
inactive: [1] 4.85% | [2] -7.45% | [3] 3.35% | [4] 5.05% | [5] -5.4% | [6] 1.7%

CP(=O)(CCSc1ccccc1)c1ccccc1 (configuration not stated)
inactive: [1] -12.5% | [2] -20.5% | [3] -0.85% | [4] 23.6% | [5] -10.7% | [6] -21.1%

O=C(c1ccc(OC(=O)c2ccccc2O)cc1)c1ccc(OC(=O)c2ccccc2O)cc1
inactive: [1] 27.6% | [2] 6.75% | [3] 29.3% | [4] -100% | [5] 8.3% | [6] 15.9%

C[N+](C)(N)CCC[N+](C)(C)N
inactive: [1] 12.4% | [2] 5.2% | [3] -3.3% | [4] -29.4% | [5] -52.6% | [6] -3.4%

CC1CCCC(C)(C)/C1=N/O (configuration not stated)
inactive: [1] 16.1% | [2] 20.2% | [3] 12.5% | [4] 12.8% | [5] 20.8% | [6] 6.7%

O=C(NN=C1CCCCC1)NN=C1CCCCC1
inactive: [1] -40.2% | [2] -10.8% | [3] -29.2% | [4] -2.4% | [5] -6.55% | [6] -0.4%

CSCCC(N)=O
inactive: [1] -10.2% | [2] -6.95% | [3] 9.8% | [4] 0.05% | [5] -16.8% | [6] 2.9%

C[C@]12CCC(=O)CC1CCCC2=O (some centres not stated)
inactive: [1] 9.9% | [2] -10.8% | [3] 6.4% | [4] 24.1% | [5] -6.7% | [6] 19.8%

CCOC(=O)CC(C#N)C(C)C(=O)OCC (configuration not stated)
inactive: [1] 2.3% | [2] 1.3% | [3] 0.4% | [4] 6.5% | [5] 0.9% | [6] -0.35%

O=C(CCCCCCCCC(=O)OCc1ccccc1)OCc1ccccc1
inactive: [1] 19.2% | [2] 2.55% | [3] 3.85% | [4] -24.2% | [5] 11.2% | [6] 41%

O=C(N/N=C/c1ccccc1)c1c(F)c(F)c(F)c(F)c1F
inactive: [1] -27.6% | [2] 9% | [3] -32.9% | [4] 12.2% | [5] 0.6% | [6] 0.6%

COc1cc(OC)c(-c2oc3ccccc3c(=O)c2O)c(OC)c1
inactive: [1] -9.5% | [2] 12.7% | [3] 2.4% | [4] -13.2% | [5] 4.65% | [6] -5.45%

COc1cccc(/C=C2/C(=O)N(c3ccc([N+](=O)[O-])cc3)N=C2C)c1
inactive: [1] 34.5% | [2] 5.1% | [3] 37.9% | [4] 11.9% | [5] 14.3% | [6] 43.9%

OCCN(c1ccccc1)c1nc(N(CCO)c2ccccc2)nc(N(CCO)c2ccccc2)n1
inactive: [1] 2.7% | [2] 8.8% | [3] 32.5% | [4] 7.75% | [5] 29.9% | [6] 1.7%

CCCCCCCCCCCCCCCCOc1ccc(N)cc1
inactive: [1] 11.7% | [2] 6.05% | [3] -16.3% | [4] -41.2% | [5] 19% | [6] 1.1%

COc1ccc(S(=O)(=O)O)cc1N
inactive: [1] -21.2% | [2] -15.9% | [3] -13.5% | [4] -5.15% | [5] -11.9% | [6] -3.95%

C[N+](C)(C)CCc1ccc2ccccc2c1
inactive: [1] 12.2% | [2] 11.8% | [3] 9.35% | [4] 0.1% | [5] 5.7% | [6] 12.8%

CP1(=O)CC(=O)CCCCC(=O)C1
inactive: [1] 2.25% | [2] -1.6% | [3] -1.2% | [4] -25.8% | [5] 42.7% | [6] 19.6%

Cc1cc(C)c(C#N)c(SC(C(=O)Nc2cc(C(F)(F)F)ccc2Cl)c2ccccc2)n1 (configuration not stated)
inactive: [1] 2.35% | [2] -13.2% | [3] 23.6% | [4] 19.1% | [5] 2.95% | [6] 8.25%

Cc1ccc(C2(c3ccc(Cl)cc3)c3ccccc3C3=NCCN32)cc1 (configuration not stated)
inactive: [1] 19.9% | [2] 9.15% | [3] 25.6% | [4] 23% | [5] 28.1% | [6] 30.7%

COc1cc2oc3c(C)c(=O)cc4oc(-c5ccccc5)cc(c2c2c1CCC(c1ccccc1)O2)c43 (configuration not stated)
inactive: [1] -23.6% | [2] -5.9% | [3] -20.1% | [4] 4.35% | [5] -20.2% | [6] -0.7%

CN(C)CCCC1(O)c2ccccc2Sc2cc(Cl)ccc21 (configuration not stated)
inactive: [1] 12.9% | [2] 12.9% | [3] 17.9% | [4] 18.6% | [5] 12.7% | [6] 25.9%

Cc1ccc(S(=O)(=O)OCC23CCC(CO)(CC2)CC3)cc1
inactive: [1] 9.75% | [2] -2.45% | [3] -0.85% | [4] 15.7% | [5] 27.2% | [6] 14.2%

CC(C)CCC(C)c1ccncc1 (configuration not stated)
inactive: [1] 11.7% | [2] 0.4% | [3] -7.05% | [4] -6.5% | [5] 3.35% | [6] 0.45%

Cc1cnc2c(N)nc(-c3ccccc3)nc2n1
inactive: [1] 8.55% | [2] -2.1% | [3] -6.9% | [4] -39.4% | [5] -5.15% | [6] -0.45%

CC(=O)c1cccc2ccccc12
inactive: [1] -7.8% | [2] 5.55% | [3] 3.65% | [4] -9.1% | [5] -11.1% | [6] -5.95%

O=c1oc2nc(-c3ccccc3)[nH]c(=O)c2c2c1CCCC2
inactive: [1] -8.5% | [2] -7.15% | [3] -19.2% | [4] 9.3% | [5] -17.9% | [6] 19.9%

O=C(O)/C(=C/C=C/c1ccccc1)c1csc(-c2nc(/C(=C\C=C\c3ccccc3)C(=O)O)cs2)n1
inactive: [1] 22% | [2] 13.3% | [3] 19.4% | [4] 16.9% | [5] 19.1% | [6] 9.15%

O=C(O)c1cc(C(=O)O)cc(N2C(=O)c3ccccc3C2=O)c1
inactive: [1] 1.45% | [2] -30.4% | [3] -22.4% | [4] 39.3% | [5] -6.1% | [6] 0.5%

CCCCN(CCCC)CCCNC(=O)OCC
inactive: [1] -4.2% | [2] -22.9% | [3] -7% | [4] 14.6% | [5] -26.8% | [6] -6.2%

CC(C)CCC(=O)OC/C(=N\Nc1ccc([N+](=O)[O-])cc1[N+](=O)[O-])c1ccc(-c2ccccc2)cc1
inactive: [1] -17.7% | [2] 12.5% | [3] -15.8% | [4] -35.6% | [5] 1.9% | [6] 14.8%
